From PubChem BioAssay (NCATS)
Records with an inconclusive call do not appear. The source made the active and inactive calls. Calls come from the whole dose curve; as a rule, active = well fitted curve in the direction sought with a large enough effect; inconclusive = small, poorly fitted or top-dose-only effect, or another doubt; inactive = no such curve, though single readings can be large; an effect the other way counts as inactive or inconclusive.

Columns and labels:
[1] = biological target: Rap guanine nucleotide exchange factor 3 (Homo sapiens) (UniProt O95398); assay: Confirmatory qHTS for antagonist of cAMP-regulated guanine nucleotide exchange factor 3 (EPAC1) (AID 1645880); note: nearly all actives have a fitted effect of over 55% in size; note: potency is the fitted concentration of half-maximal effect
Outline: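 Released BODIPY-GDP fluoresces less than Rap1-bound BODIPY-GDP; the signal is followed at 480/540 nm at 5-min intervals over 30 min, after 5 min at room temperature. Reactions contain 100 nM EPAC1, 250 nM RAP1B-BODIPY-GDP and 50 uM GDP; results are normalized to ATA and DMSO.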

[2] = biological target: Rap guanine nucleotide exchange factor 3 (Homo sapiens) (UniProt O95398); assay: Confirmatory qHTS for agonist of cAMP-regulated guanine nucleotide exchange factor 3 (EPAC1) (AID 1645881); note: nearly all actives have a fitted effect of over 75% in size; note: potency is the fitted concentration of half-maximal effect;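 for activation: EPAC1 catalysed release of BODIPY-GDP from Rap1B seen as fluorescence loss; 100% = effect of cAMP agonist control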
[3] = biological target: Rap guanine nucleotide exchange factor 4 (Homo sapiens) (UniProt Q8WZA2); assay: Confirmatory qHTS for agonist of cAMP-regulated guanine nucleotide exchange factor 4 (EPAC2) (AID 1645884);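 note: nucleotide exchange releases bodipy-GDP from Rap1 and this lowers its fluorescence; nearly all actives have a fitted effect of over 65% in size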; note: potency is the fitted concentration of half-maximal effect; for activation: % is set by controls: 0 for no effect and ±100 for the full control effect
[4] = biological target: Rap guanine nucleotide exchange factor 4 (Homo sapiens) (UniProt Q8WZA2); assay: Confirmatory qHTS for antagonist of cAMP-regulated guanine nucleotide exchange factor 4 (EPAC2) (AID 1645885); note: nearly all actives have a fitted effect of over 25% in size; note: potency is the fitted concentration of half-maximal effect; for activity change, negative = inhibition: % is set by controls: 0 for no effect and ±100 for the full control effect
[5] = biological target: Rap guanine nucleotide exchange factor 3 (Homo sapiens) (UniProt O95398); assay: Counterscreen qHTS for antagonist of cAMP-regulated guanine nucleotide exchange factor 3 (EPAC1) (AID 1645888); note: % of control where 0% means no effect
Outline: (§1)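 Measured: fluorescence of BODIPY-GDP bound to Rap1B, which falls as exchange proceeds. Conditions include 50 uM competing GDP, 5 and 30 min reads, and a later cAMP challenge for antagonist detection.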

[6] = biological target: Rap guanine nucleotide exchange factor 3 (Homo sapiens) (UniProt O95398); assay: Counterscreen qHTS for agonist of cAMP-regulated guanine nucleotide exchange factor 3 (EPAC1) (AID 1645889); note: nearly all actives have a fitted effect of over 40% in size; note: potency is the fitted concentration of half-maximal effect; for activation: % of control where 0% means no effect
Outline: as §1

Sequence of Rap guanine nucleotide exchange factor 3 (Homo sapiens) (O95398 whole entry, looked up): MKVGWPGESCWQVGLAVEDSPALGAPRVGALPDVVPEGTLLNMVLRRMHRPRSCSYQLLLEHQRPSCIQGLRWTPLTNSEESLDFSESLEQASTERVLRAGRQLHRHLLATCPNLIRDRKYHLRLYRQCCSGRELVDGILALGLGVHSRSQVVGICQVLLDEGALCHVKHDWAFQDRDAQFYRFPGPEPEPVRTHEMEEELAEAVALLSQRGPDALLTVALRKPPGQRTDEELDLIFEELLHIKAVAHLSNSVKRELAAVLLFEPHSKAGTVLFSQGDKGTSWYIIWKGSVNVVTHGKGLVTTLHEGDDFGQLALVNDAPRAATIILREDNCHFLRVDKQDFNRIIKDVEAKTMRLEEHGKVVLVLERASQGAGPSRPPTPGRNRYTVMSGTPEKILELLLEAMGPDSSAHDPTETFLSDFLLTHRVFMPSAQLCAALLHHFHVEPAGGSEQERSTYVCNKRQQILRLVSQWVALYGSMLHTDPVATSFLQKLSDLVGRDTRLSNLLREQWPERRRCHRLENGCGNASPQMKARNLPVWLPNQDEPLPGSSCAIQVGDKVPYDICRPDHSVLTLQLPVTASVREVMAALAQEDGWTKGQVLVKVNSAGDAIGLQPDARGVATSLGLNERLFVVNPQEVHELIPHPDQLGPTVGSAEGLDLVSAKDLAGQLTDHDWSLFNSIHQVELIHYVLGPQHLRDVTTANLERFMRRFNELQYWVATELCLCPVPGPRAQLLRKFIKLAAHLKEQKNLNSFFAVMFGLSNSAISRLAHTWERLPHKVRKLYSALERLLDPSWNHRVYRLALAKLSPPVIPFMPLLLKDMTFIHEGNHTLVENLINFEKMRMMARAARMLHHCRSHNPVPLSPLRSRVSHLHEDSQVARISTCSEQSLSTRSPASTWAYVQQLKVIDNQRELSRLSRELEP
Sequence of Rap guanine nucleotide exchange factor 4 (Homo sapiens) (Q8WZA2 whole entry, looked up): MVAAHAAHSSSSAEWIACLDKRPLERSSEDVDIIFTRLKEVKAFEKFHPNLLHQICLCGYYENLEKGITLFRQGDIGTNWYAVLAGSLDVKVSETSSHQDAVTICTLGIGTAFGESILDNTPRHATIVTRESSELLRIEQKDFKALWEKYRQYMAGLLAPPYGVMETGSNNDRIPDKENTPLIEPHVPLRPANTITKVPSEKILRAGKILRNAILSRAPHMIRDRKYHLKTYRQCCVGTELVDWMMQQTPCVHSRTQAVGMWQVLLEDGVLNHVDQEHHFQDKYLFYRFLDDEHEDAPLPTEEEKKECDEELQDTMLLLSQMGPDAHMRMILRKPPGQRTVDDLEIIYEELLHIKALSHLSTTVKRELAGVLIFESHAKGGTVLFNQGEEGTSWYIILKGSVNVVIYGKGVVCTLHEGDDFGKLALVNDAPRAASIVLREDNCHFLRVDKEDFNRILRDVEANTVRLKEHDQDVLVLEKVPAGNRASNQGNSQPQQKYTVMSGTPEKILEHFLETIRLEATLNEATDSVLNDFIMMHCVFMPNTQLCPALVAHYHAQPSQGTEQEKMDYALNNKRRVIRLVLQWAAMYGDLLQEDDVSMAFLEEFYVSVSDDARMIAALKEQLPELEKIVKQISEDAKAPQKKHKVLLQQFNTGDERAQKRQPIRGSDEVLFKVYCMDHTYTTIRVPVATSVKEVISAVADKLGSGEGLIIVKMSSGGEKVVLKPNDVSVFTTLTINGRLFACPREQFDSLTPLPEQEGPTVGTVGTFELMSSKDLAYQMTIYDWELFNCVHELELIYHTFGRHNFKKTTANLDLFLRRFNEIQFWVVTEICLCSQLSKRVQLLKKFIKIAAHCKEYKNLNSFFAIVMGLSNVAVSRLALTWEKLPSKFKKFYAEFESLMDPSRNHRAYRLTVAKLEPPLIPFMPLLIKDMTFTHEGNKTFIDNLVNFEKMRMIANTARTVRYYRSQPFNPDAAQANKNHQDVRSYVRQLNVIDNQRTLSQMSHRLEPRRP

O=C(O)c1ccccc1NS(=O)(=O)c1ccc(N/N=C/c2ccc(O)c(O)c2)c([N+](=O)[O-])c1
inactive: Potency [2] | activation [3] -3.03% [at 17.1 µM, percent relative to cAMP agonist control] | Potency [4] | activity change, negative = inhibition [5] -1.88% [at 30.8 µM] | activation [6] 24.6% [at 30.8 µM]
active: Potency [1] 8.91 µM

COc1ccc(S(=O)(=O)Nc2ccc(OCC(=O)O)cc2)c2ccccc12
active: Potency [4] 47.8 µM
inactive: Potency [1] | Potency [2] | Potency [3] | Potency [5] | Potency [6]

CC(=O)c1cccc(OC(=O)C2=CC=CN3CCS(=O)(=O)N=C23)c1
inactive: Potency [1] | Potency [2] | Potency [3] | Potency [4] | Potency [5] | Potency [6]

COC(=O)C(C)N(C(=O)c1ccc(Cl)cc1)c1c(C)cccc1C (stereo unspecified)
inactive: Potency [1] | Potency [2] | Potency [3] | Potency [4] | Potency [5] | Potency [6]

CCOc1ccc(NC(=O)CN(C)C(=O)c2ccccc2SCc2c(C)noc2C)cc1OCC
inactive: Potency [1] | Potency [2] | activation [3] 1.53% [at 17.1 µM, percent relative to cAMP agonist control] | Potency [4] | activity change, negative = inhibition [5] -10.4% [at 30.8 µM] | activation [6] 18% [at 30.8 µM]

Clc1ccc(-c2cc3ccccc3nc2N2CCOCC2)cc1
inactive: Potency [1] | Potency [2] | Potency [3] | Potency [4] | Potency [5] | Potency [6]

CC[n+]1c(/C=C/C=C/N(C(C)=O)c2ccccc2)sc2cc(OC)ccc21
inactive: Potency [1] | Potency [4] | Potency [5]
active: Potency [2] 100 µM | Potency [3] 112 µM | Potency [6] 50.1 µM

O=C(O)c1ccc(/C=N/N2CCN(Cc3cccc4ccccc34)CC2)cc1
inactive: Potency [1] | Potency [2] | activation [3] 4.54% [at 17.1 µM, percent relative to cAMP agonist control] | Potency [4] | activity change, negative = inhibition [5] -6.71% [at 30.8 µM] | activation [6] 4.41% [at 30.8 µM]

COc1ccccc1/C=C1\SC(=S)N(NS(=O)(=O)c2ccc(C)cc2)C1=O
inactive: Potency [2] | activation [3] 1.14% [at 17.1 µM, percent relative to cAMP agonist control] | Potency [4] | activity change, negative = inhibition [5] 2.6% [at 30.8 µM] | activation [6] -16.6% [at 30.8 µM]
active: Potency [1] 12.6 µM

Cc1ccc(Sc2ccc(S(=O)(=O)Nc3ccc(C(=O)O)cc3)cc2)cc1C
inactive: Potency [2] | Potency [3] | Potency [4] | Potency [5] | Potency [6]
active: Potency [1] 67.5 µM

CCN1/C(=C/C(C)=C/c2sc3ccccc3[n+]2CC)Sc2ccccc21
active: Potency [1] 50.1 µM
inactive: Potency [2] | activation [3] 8.04% [at 17.1 µM, percent relative to cAMP agonist control] | Potency [4] | activity change, negative = inhibition [5] 12.4% [at 30.8 µM] | activation [6] 12.5% [at 30.8 µM]

COc1ccccc1CNC(=O)CCCn1nc(C)c2c(C)n(-c3ccc(C)cc3)nc2c1=O
inactive: Potency [1] | Potency [2] | Potency [3] | outcome [4] inactive [at 12.7 µM] | Potency [5] | Potency [6]

COc1ccc(S(=O)(=O)CC(=O)c2cc3cc(Br)ccc3oc2=O)cc1
active: Potency [1] 50.1 µM
inactive: Potency [2] | activation [3] -4.99% [at 17.1 µM, percent relative to cAMP agonist control] | Potency [4] | activity change, negative = inhibition [5] -4.76% [at 30.8 µM] | activation [6] 7.34% [at 30.8 µM]

CCN(CC)c1ccc2cc(-c3nnc(-c4ccccc4)o3)c(=O)oc2c1
active: Potency [2] 15.8 µM | Potency [3] 15.8 µM | Potency [4] 4.26 µM | Potency [6] 15.8 µM
inactive: Potency [1] | Potency [5]

O=[N+]([O-])c1cc(Cl)ccc1NCCc1ccccn1
inactive: Potency [1] | Potency [2] | activation [3] -1.04% [at 17.1 µM, percent relative to cAMP agonist control] | Potency [4] | activity change, negative = inhibition [5] -15.1% [at 30.8 µM] | activation [6] -0.252% [at 30.8 µM]

COc1ccc(NC(=O)Cn2cnc3sc(C)c(S(=O)(=O)N4CCOCC4)c3c2=O)c(OC)c1
inactive: Potency [1] | Potency [2] | activation [3] -0.644% [at 17.1 µM, percent relative to cAMP agonist control] | Potency [4] | activity change, negative = inhibition [5] -23.9% [at 30.8 µM] | activation [6] 3.18% [at 30.8 µM]

Cc1cccc(NC(=O)c2c(NC(=O)C(F)(F)F)sc3c2CCCCC3)c1
active: Potency [1] 42.6 µM
inactive: Potency [2] | Potency [3] | Potency [4] | Potency [5] | Potency [6]

CC1=C(C(=O)NC2CCC(C)CC2)C2(CCC(C)CC2)OC1=O (stereo unspecified)
inactive: Potency [1] | Potency [2] | activation [3] 1.07% [at 17.1 µM, percent relative to cAMP agonist control] | Potency [4] | activity change, negative = inhibition [5] -11.5% [at 30.8 µM] | activation [6] -0.546% [at 30.8 µM]

COC(=O)c1cc2sc(Cl)cc2n1Cc1c(C)cc(C)cc1C
inactive: Potency [1] | Potency [2] | Potency [3] | Potency [4] | Potency [5] | Potency [6]

C=CC[C@@H](CC(=O)NCCO)C(=O)N[C@@H](C)COC(=O)[C@H](CC=C)CC(=O)OC(C)(C)C
inactive: Potency [1] | Potency [2] | activation [3] -2.5% [at 17.1 µM, percent relative to cAMP agonist control] | Potency [4] | activity change, negative = inhibition [5] 2.15% [at 30.8 µM] | activation [6] -7.04% [at 30.8 µM]

c1ccc2c(c1)oc1c(-c3ccc4nccn4c3)cccc12
inactive: Potency [1] | Potency [2] | activation [3] 0% [at 17.1 µM, percent relative to cAMP agonist control] | Potency [4] | activity change, negative = inhibition [5] -16.8% [at 30.8 µM] | activation [6] 14.4% [at 30.8 µM]

COCCN(C)Cc1nc(C(c2ccccc2)c2ccccc2)no1
active: Potency [4] 47.8 µM
inactive: Potency [1] | Potency [2] | Potency [3] | Potency [5] | Potency [6]

CCOc1cc(/C=N/Nc2nc(-c3cccs3)c(NC(C)=O)s2)ccc1O
inactive: Potency [1] | Potency [2] | Potency [3] | Potency [4] | Potency [5] | Potency [6]

Cc1cccc(C2c3[nH]c4ccccc4c3CCN2Cc2cccn2-c2ncccn2)c1 (stereo unspecified)
inactive: Potency [1] | Potency [2] | activation [3] -1.28% [at 17.1 µM, percent relative to cAMP agonist control] | Potency [4] | activity change, negative = inhibition [5] -4.15% [at 30.8 µM] | activation [6] 17.6% [at 30.8 µM]

O=C(NCCS(=O)(=O)N1CCN(c2cccc(Cl)c2)CC1)c1ccc2c(c1)OCO2
inactive: Potency [1] | Potency [2] | Potency [3] | Potency [4] | Potency [5] | Potency [6]

CC1CN(C(=O)COC(=O)COc2ccc(C#N)cc2)CC(C)O1 (stereo unspecified)
inactive: Potency [1] | Potency [2] | activation [3] -1.51% [at 17.1 µM, percent relative to cAMP agonist control] | Potency [4] | activity change, negative = inhibition [5] -3.73% [at 30.8 µM] | activation [6] 1.53% [at 30.8 µM]

CC(=O)N1CCN(C(=O)COc2ccc(Br)cc2)CC1
inactive: Potency [1] | Potency [2] | Potency [3] | Potency [4] | Potency [5] | Potency [6]

Cc1ccc(-c2csc(N=C(N)N)n2)cc1
inactive: Potency [1] | Potency [2] | activation [3] 2.77% [at 17.1 µM, percent relative to cAMP agonist control] | Potency [4] | activity change, negative = inhibition [5] -10% [at 30.8 µM] | activation [6] 9.63% [at 30.8 µM]

Cc1cc(=O)n2c(sc3ccccc32)c1C#N
inactive: Potency [1] | Potency [2] | activation [3] -1.37% [at 17.1 µM, percent relative to cAMP agonist control] | Potency [4] | activity change, negative = inhibition [5] 11.2% [at 30.8 µM] | activation [6] 22.2% [at 30.8 µM]

CCOC(=O)C1=CCN(S(=O)(=O)c2ccc(C)cc2)C1c1cccs1 (stereo unspecified)
inactive: Potency [1] | Potency [2] | activation [3] 5.63% [at 17.1 µM, percent relative to cAMP agonist control] | Potency [4] | activity change, negative = inhibition [5] 6.49% [at 30.8 µM] | activation [6] 22.8% [at 30.8 µM]

CC(=O)NC(c1ccco1)c1cc(Cl)c2cccnc2c1O (stereo unspecified)
inactive: Potency [1] | Potency [2] | Potency [3] | Potency [4] | Potency [5] | Potency [6]

O=C1c2cccc3cccc(c23)N1Cc1ccc(F)cc1
inactive: Potency [1] | Potency [2] | activation [3] 1.12% [at 17.1 µM, percent relative to cAMP agonist control] | Potency [4] | activity change, negative = inhibition [5] -16.7% [at 30.8 µM] | activation [6] 4.85% [at 30.8 µM]

N#C/C(=C\c1cn(Cc2ccc(C#N)cc2)c2ccccc12)C(=O)NCc1cccs1
inactive: Potency [1] | Potency [2] | activation [3] 8.48% [at 17.1 µM, percent relative to cAMP agonist control] | Potency [4] | activity change, negative = inhibition [5] 7.4% [at 30.8 µM] | activation [6] 15.9% [at 30.8 µM]

CN1CCN(S(=O)(=O)c2ccc(Nc3ccc(F)cc3)nc2)CC1
inactive: Potency [1] | Potency [2] | activation [3] 6.27% [at 17.1 µM, percent relative to cAMP agonist control] | Potency [4] | activity change, negative = inhibition [5] -5.53% [at 30.8 µM] | activation [6] 16.5% [at 30.8 µM]

COc1ccccc1Cn1c(=O)oc2ccc(C)cc21
inactive: Potency [1] | Potency [2] | Potency [3] | Potency [4] | Potency [5] | Potency [6]

CC(C)CNc1cc(Cl)c(S(=O)(=O)NCC(C)C)cc1C(=O)O
inactive: Potency [1] | Potency [2] | activation [3] 1.7% [at 17.1 µM, percent relative to cAMP agonist control] | Potency [4] | activity change, negative = inhibition [5] 8.12% [at 30.8 µM] | activation [6] -0.574% [at 30.8 µM]

Cc1cc2ccccn2c1C(=O)c1ccccc1F
inactive: Potency [1] | Potency [2] | activation [3] 3.67% [at 17.1 µM, percent relative to cAMP agonist control] | Potency [4] | activity change, negative = inhibition [5] -3.01% [at 30.8 µM] | activation [6] 21.5% [at 30.8 µM]

CCN(CC)CCn1c2c(c(SCC(=O)NCc3ccccc3)nc1=O)CCCC2
inactive: Potency [1] | Potency [2] | Potency [3] | Potency [4] | Potency [5] | Potency [6]

COc1ccc(N(C)C(=O)CC2(CC(=O)O)CCCCC2)cc1
inactive: Potency [1] | Potency [2] | activation [3] 8.49% [at 17.1 µM, percent relative to cAMP agonist control] | Potency [4] | activity change, negative = inhibition [5] 1.07% [at 30.8 µM] | activation [6] 2.37% [at 30.8 µM]

COc1cc(/C=C2\SC(=S)N(NS(=O)(=O)c3ccccc3)C2=O)ccc1O
inactive: Potency [1] | Potency [2] | Potency [3] | Potency [4] | Potency [5] | Potency [6]

COC(=O)c1cc2sccc2n1Cc1ccc(F)cc1
inactive: Potency [1] | Potency [2] | Potency [3] | Potency [4] | Potency [5] | Potency [6]
